This excerpt belongs to a sample that is enriched for hits.
Tb PYK inh: qHTS of Trypanosoma Brucei Inhibitors; pyruvate kinase (Trypanosoma brucei), Q57TT1; TbPYK enzyme, Kinase-Glo Plus ATP luminescence, 45 min; Potency, µM (top dose mostly 76.8 µM), most hits filed as inhibitors; actives 0.12% (n = 410,000); note: nearly all actives have a fitted effect of over 50% in size
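T. brucei PYK with substrate was exposed to pin-transferred compounds across a concentration series, then started with 130 uM ADP (final). After 45 min at room temperature, Kinase-Glo Plus luminescence was read, normalized and curve-fitted.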
LmPK inh: qHTS Assay for Inhibitors of Leishmania Mexicana Pyruvate Kinase (LmPK); Q27686; purified LmPK, Kinase-Glo ATP luminescence, 1 h; Potency, µM (doses to about 57.5 µM), hits mostly inhibitors; actives 0.37% (n = 290,000)
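Screened at intermediate enzyme activity to detect both inhibitors and activators: LmPK at 0.1 nM, with a 0.5 nM enzyme column as activation reference. PEP 0.5 mM, ADP 0.1 mM; ATP detected by luminescence after 1 h.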
Cycloheximide cs: Cycloheximide Counterscreen for Small Molecule Inhibitors of Shiga Toxin; cell reporter, cycloheximide protein synthesis inhibition counterscreen; max response, %; actives 12% (n = 300,000); AID 2314, 2010; in the data active = max response mostly above about 13%, no sharp cut-off; inactive = mostly below about 14%; note: read at 38.3 µM for the half of the compounds with a filed dose
Shiga toxin inh: A qHTS for Small Molecule Inhibitors of Shiga Toxin; Vero cells, Shiga toxin protein synthesis inhibition reporter; inhibition, % at 38.7 µM; actives 9.2% (n = 290,000); in the data active = inhibition mostly above about 28%, no sharp cut-off; inactive = mostly below about 43%
Giardia FBPA inh-1: qHTS Assay for Inhibitors of Fructose-1,6-bisphosphate Aldolase from Giardia Lamblia | actives 0.71% (n = 290,000) | A8B2U2 | Potency, µM (doses to about 59.6 µM), actives largely listed as inhibitors | AID 2451, 2010 | purified Giardia FBPA; note: nearly all actives have a fitted effect of over 55% in size
Target sequence (A8B2U2 whole entry, looked up): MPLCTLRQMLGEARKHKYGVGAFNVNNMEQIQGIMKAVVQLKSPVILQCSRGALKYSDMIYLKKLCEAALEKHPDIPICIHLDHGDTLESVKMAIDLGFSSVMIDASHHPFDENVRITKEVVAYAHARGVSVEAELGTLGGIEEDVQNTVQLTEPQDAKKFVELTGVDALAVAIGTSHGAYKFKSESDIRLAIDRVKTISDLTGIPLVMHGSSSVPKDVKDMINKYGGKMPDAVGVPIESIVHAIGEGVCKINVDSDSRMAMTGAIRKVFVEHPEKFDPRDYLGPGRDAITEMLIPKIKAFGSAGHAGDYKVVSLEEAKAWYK
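Giardia FBPA (40 nM reagent) was preincubated 10 min at RT with compound (up to 57.5 uM final), then substrate plus GAPDH/TPI/NAD/arsenate coupling system with diaphorase/resazurin was added; resorufin fluorescence (525/598 nm) was read after 20 min.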
Sm TGR inh: qHTS Assay for the Inhibitors of Schistosoma Mansoni Peroxiredoxins. Potency, µM (highest dose often 114 µM), most hits filed as inhibitors. purified TGR, DTNB reduction, TNB absorbance 405 nm. actives 3% (n = 360,000). Schistosoma mansoni thioredoxin glutathione reductase (TGR), Q962Y6. AID 485364, 2010; note: nearly all actives have a fitted effect of over 60% in size
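First, TGR (20 nM dispensed) and NADPH were mixed with compound. Second, a 15 min room-temperature incubation followed. Third, further NADPH and then DTNB were added to start the reaction. Finally, TNB absorbance was monitored kinetically.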
Giardia growth: qHTS Assay for Inhibitors of Fructose-1,6-bisphosphate Aldolase from Giardia Lamblia: Giardia lamblia growth inhibition. shares compounds with Giardia FBPA inh-1. Giardia lamblia trophozoite growth inhibition. Potency, µM (titrated, usually from 57.5 µM), hits mostly inhibitors. actives 5% (n = 1,500). AID 2785, 2010;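 note: trophozoites exposed to compound for 48 h at 37 °C; nearly all actives have a fitted effect of over 70% in size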
Mammalian tox: qHTS Assay for Inhibitors of Fructose-1,6-bisphosphate Aldolase from Giardia Lamblia: Mammalian cellular toxicity; actives 4% (n = 1,500); mammalian cell viability counter-screen, qHTS; shares compounds with Giardia FBPA inh-1; Potency, µM (titrated, usually from 57.5 µM), hits mostly inhibitors;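 note: Chinese hamster ovary cells used as mammalian cytotoxicity surrogate; viability measured as cellular ATP by luminescence; compound exposure lasted 48 h before reading; nearly all actives have a fitted effect of over 60% in size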
Giardia FBPA inh-2: qHTS Assay for Inhibitors of Fructose-1,6-bisphosphate Aldolase from Giardia Lamblia: Primary screen confirmation; shares compounds with Giardia FBPA inh-1; purified Giardia aldolase enzyme activity, qHTS; Potency, µM (titrated, usually from 57.5 µM), most hits filed as inhibitors; actives 5% (n = 1,500); note: nearly all actives have a fitted effect of over 45% in size
Rabbit FBPA inh: qHTS Assay for Inhibitors of Fructose-1,6-bisphosphate Aldolase from Giardia Lamblia: Rabbit FBPA Selectivity | shares compounds with Giardia FBPA inh-1 | Rabbit muscle FBPA enzyme inhibition, selectivity counter-screen | Potency, µM (doses to about 57.5 µM), actives largely listed as inhibitors | actives 4% (n = 1,500) | AID 2794, 2010; note: nearly all actives have a fitted effect of over 60% in size
Target sequence (P00883 whole entry, looked up): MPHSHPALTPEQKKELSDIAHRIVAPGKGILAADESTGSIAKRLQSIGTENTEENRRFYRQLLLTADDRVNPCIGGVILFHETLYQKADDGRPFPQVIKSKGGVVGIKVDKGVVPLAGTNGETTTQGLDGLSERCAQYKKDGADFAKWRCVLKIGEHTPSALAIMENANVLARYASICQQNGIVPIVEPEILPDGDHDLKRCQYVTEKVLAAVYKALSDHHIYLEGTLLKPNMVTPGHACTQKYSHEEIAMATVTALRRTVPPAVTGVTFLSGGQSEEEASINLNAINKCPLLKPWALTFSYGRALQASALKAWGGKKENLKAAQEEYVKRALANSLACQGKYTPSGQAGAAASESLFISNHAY
GAPDH counter: qHTS Assay for Inhibitors of Fructose-1,6-bisphosphate Aldolase from Giardia Lamblia: Coupling assay counterscreen confirmation | shares compounds with Giardia FBPA inh-1 | actives 6% (n = 1,500) | Potency, µM (top dose mostly 57.5 µM), hits mostly inhibitors | AID 2795, 2010 | GAPDH coupling enzyme counterscreen, biochemical, qHTS; note: nearly all actives have a fitted effect of over 55% in size
A number is an active result; n = inactive; u = inconclusive; x = no result shown; [ ] = dose if it differs, or a comment. Unless noted, calls come from the whole dose curve; as a rule, active = well fitted curve in the direction sought with a large enough effect; inconclusive = small, poorly fitted or top-dose-only effect, or another doubt; inactive = no such curve, though single readings can be large; an effect the other way counts as inactive or inconclusive.

SMILES | Tb PYK inh | LmPK inh | Cycloheximide cs | Shiga toxin inh | Giardia FBPA inh-1 | Sm TGR inh | Giardia growth | Mammalian tox | Giardia FBPA inh-2 | Rabbit FBPA inh | GAPDH counter
CC(=O)N/N=C/c1c(C)[nH]n(-c2ccccc2)c1=O | n | n | n | n | 16µM | n | n[10.4 µM] | n | n | n | n
COc1cc(/C=C/C(=O)OC(C)C(=O)Nc2ccc(Cl)cn2)ccc1OC(F)F (stereo not drawn) | n | x | x | x | x | x | x | x | x | x | x
Cc1ccc(Nc2nnc(SCc3cc(=O)n4ccsc4n3)s2)c(C)c1 | u | n | n | n | n | n | x | x | x | x | x
COc1ncc2nc(-c3cc(F)cc(F)c3)c(=O)n(C)c2n1 | x | x | x | x | n | x | x | x | x | x | x
O=C(NCc1ccncc1)C(=O)N/N=C/c1ccccn1 | n | n | n | n | u | n | x | x | x | x | x
CN(Cc1ccccc1)C(=O)c1ccc(NC(=O)Cc2ccc(NC(=O)C3CCCN(C(=O)c4ccccc4)C3)cc2)cc1 (stereo not drawn) | n | x | x | x | x | x | x | x | x | x | x
COCc1[nH]c(=S)c(C#N)cc1C(=O)OC | u | n | n | n | 16µM | 20µM | n | n | n | n | n
COc1ccc(OC)c(NC(=O)CN(C)CC(=O)Nc2ccccc2Br)c1 | n | n | n | n | 18µM | n | n | n | n | n | n
O=C(NNC(=O)c1ccc2c(c1)OCO2)NC1CCCCC1 | n | n | n | n | n | n | x | x | x | x | x
COCCN(C(=S)Nc1ccc(OC)c(Cl)c1)C1CCN(C(C)C)CC1 | n | n | n | n | 11µM | n | u | n | n | n | n
CN1CCN(Cc2c(F)cccc2Cl)CC1 | n | n | n | n | 25µM | n | n | n | n | n | u
CC1=NN(C(N)=S)C(=O)C1N=Nc1ccccc1C(=O)O (stereo not drawn) | n | n | n | x | 14µM | u | n[10.4 µM] | n | n | n | n
CC1CCN(c2ccc(/C=N\Nc3nncn3N)cc2[N+](=O)[O-])CC1 | n | n | n | n | 11µM | n | 11µM | n | u | n | u
Cc1ccc(-c2n[nH]c(=S)n2/N=C/c2c(C)[nH]n(-c3ccccc3)c2=O)cc1 | u | n[11.5 µM] | n | n | 10µM | n | n | n | u | n | n
CCOC(=O)/C(=C\c1ccccc1)C(=O)CCN1CCOCC1 | n | x | x | x | x | x | x | x | x | x | x
Cc1cccc(NNC(N)=S)c1 | n | n | n | n | 20µM | n | n | n | n | n | n
CCOC(=O)c1c(S(=O)(=O)N2CCN(c3cc(Cl)ccc3C)CC2)c(C)n(C)c1C | n | x | x | x | x | n | x | x | x | x | x
Cc1cc(C(=O)OCC(=O)N2CCOCC2)c(C)n1-c1ccccc1 | n | x | x | x | x | x | x | x | x | x | x
CC1CC=CC2C1C(=O)N(Cc1ccccc1)C2c1cccc([N+](=O)[O-])c1 (stereo not drawn) | x | x | n | n | n | x | x | x | x | x | x
CC(=O)c1c(C)nc(-c2ccc(Cl)cc2)nc1N | n | n | 44 | 96 | 5µM | n | n | n | n | n | n
CCN1CCN(CC(=O)Nc2c(OC)cccc2OC)CC1 | n | n | n | n | 13µM | n | n[10.4 µM] | n | n | n | n
Clc1ccc(SCCOCCN2CCOCC2)cc1 | n | n | n | n | 18µM | n | n[10.4 µM] | n | n | n | n
O=C(O)CSc1c(O)c2ccccc2[nH]c1=O | n | n | n | n | 18µM | x | u | n | n | n | n
CC1(c2ccc(Cl)cc2)NC(=O)N(CC(=O)Nc2cccnc2Cl)C1=O (stereo not drawn) | n | x | x | x | x | n | x | x | x | x | x
O=S(=O)(c1ccccc1)[C@@]1(c2ccccc2)C[C@@H]2ON=C(c3cccc(-c4ccccc4)c3)[C@@H]2C1 | n | x | x | x | x | n | x | x | x | x | x
SMILES | Tb PYK inh | LmPK inh | Cycloheximide cs | Shiga toxin inh | Giardia FBPA inh-1 | Sm TGR inh | Giardia growth | Mammalian tox | Giardia FBPA inh-2 | Rabbit FBPA inh | GAPDH counter
CC(=O)N[C@@H](C)c1nc2ccccc2n1CCCN1CCN(c2nc(-c3ccc(C)cc3)cs2)CC1 | n | n | n | n | u | n | x | x | x | x | x
O=C(Nc1ccc(N2CCN(c3ncccc3C(F)(F)F)CC2)nc1)c1cccs1 | n | n | n | n | n | n | x | x | x | x | x
COc1ccc(NC(=S)N(CCCN2CCC(C)CC2)Cc2cccs2)cc1Cl | u | n | n | n | 16µM | n | n[10.4 µM] | n | n | n | n
O=C(Nc1nnc(CCc2ccccc2)s1)c1ccc(F)cc1 | n | n | n | n | n | n | x | x | x | x | x
COC(=O)c1cccnc1NC(=S)NNC(=O)c1ccncc1 | x | n | n | n | 7.1µM | n | n | n | n | n | n
CC(C)(C)c1ccc(/C=N/Nc2nncn2N)cc1 | n | n | 17 | n | 16µM | n | n[10.4 µM] | n | 14µM | u | u
O=C(C[n+]1ccccc1)Nc1c(Cl)cc(Cl)cc1Cl | n | n | n | n | 13µM | 8.9µM | n | n | n | n | n
COc1ccc(C(=O)NC(=S)N2CCNC(=O)C2)cc1Br | n | n | n | n | 18µM | x | n | n | n | n | n
O=C(C1CCCN(S(=O)(=O)c2ccc(Br)s2)C1)N1CCN(c2ccc(F)cc2)CC1 (stereo not drawn) | n | x | x | x | x | n | x | x | x | x | x
N#CC1=C2SCN(c3ccc(F)cc3)CN2C(=O)CC1c1cccc(F)c1 (stereo not drawn) | u | n | n | n | 7.1µM | u | n | n | n | u | n
O=C(CSc1nc(-c2ccccc2)nc2c1CCCC2)c1ccc(F)cc1 | n | x | x | x | x | n | x | x | x | x | x
CCOCCCNC(=O)CSc1nnc(-c2ccc(S(=O)(=O)N3CCCC3)cc2)n1C | n | n | n | n | n | n | x | x | x | x | x
CNC(=S)N/N=C/c1ccc(-c2ccc(C(=O)O)cc2)o1 | n | 14µM | 23 | 56 | 18µM | u | n[10.4 µM] | n | n | n | n
CCNc1nc(C(=O)O)nc(N2CCOCC2)n1 | n | n | n | n | 22µM | n | n[10.4 µM] | n | n | n | n
CCOc1ccc2nc(NC(=O)CSc3ccc(Cl)cc3)sc2c1 | n | n | n | n | n | n | x | x | x | x | x
CC(=O)c1cccc(NC(=S)N2CCc3ccccc32)c1 | n | n | 63 | 157 | 25µM | n | n | n | n | n | n
C=CCSC1=N/C(=C\C=C\c2ccco2)C(=O)S1 | n | n | n | n | 6.3µM | u | n | n | n | n | n

Screens (PubChem BioAssay)
